Screens from PubChem BioAssay.
NOMO-1 viab – NOMO-1 AML cell viability reduction, primary screen, STK33 inhibitor project, CellTiter-Glo luminescence; NOMO-1 AML viability, 72 h; inhibition, % (test concentration not listed); hit rate 7.5% among 37,000; in the data active means inhibition above about 80%
YB-1 expr inh – inhibitors of YB-1 gene expression, primary screen, cell-based, fluorescence; hit rate 0.37% among 30,000; delta delta Cp (YB-1 minus CDIP) (concentration not given with the values); U2OS, qRT-PCR YB-1 vs CDIP delta delta Cp, 16 h; stronger effect = higher value; zero = DMSO, each unit about twofold; AID 434959, 2010;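 active means delta delta Cp rounded down to an integer at or above 3, about 3 SD of DMSO wells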;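 further: higher means less YB-1 transcript or more CDIP transcript relative to DMSO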
PD-1 reverse act – activators reversing PD-1 mediated T-cell inhibition, primary screen, luminescence, primary human CD4 T cells, PD-L1 beads; 29,000 tested, under 10 active; AID 2316, 2010; CellTiter-Glo 96 h; activation, % (no concentration beside the values); call rule not given here;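 further: 0% = median vehicle wells and 100% = positive control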
MITF inhib – inhibitors of MITF, primary screen, MITF inhibitor project, cell-based, luminescence; TRPM1 promoter luciferase, 24 h; inhibition, % (no concentration beside the values); hit rate 0.28% among 37,000; in the data active means inhibition above about 85%;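 further: human melanocyte line stably carrying TRPM1 promoter luciferase reporter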
Hedgehog inh – Hedgehog pathway signaling inhibitors, primary screen, luminescence, Shh-LIGHT2 cells, Gli-luciferase; hit rate 2.1% among 22,000; inhibition, % (concentration not given with the values); AID 2313, 2010; Shh-LIGHT2 Gli-luciferase reporter, 30 h;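 active means mean inhibition across valid replicates above about 65%, limit read from the data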;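 further: pathway switched on by Shh-conditioned medium diluted 1 in 25 in low serum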
Active calls of the source: *. Sampled rows, rich in hits. Any-hit rate of the full collection: about 7.4%.

Results for COc1ccc(NC(=O)CSc2ncnc3c2sc2nc(N4CCOCC4)c4c(c23)CC(C)(C)OC4)cc1 ?
NOMO-1 viab: 99*; PD-1 reverse act: -6; MITF inhib: -10

Results for C[C@H]1CN([C@@H](C)CO)C(=O)c2cccc(NC(=O)Nc3cccc4ccccc34)c2O[C@@H]1CN(C)C(=O)Nc1ccc(C(F)(F)F)cc1 ?
NOMO-1 viab: 63; YB-1 expr inh: 0.3; PD-1 reverse act: -5; MITF inhib: 6; Hedgehog inh: 3

How did N#C/C(=C\Nc1cc(C(F)(F)F)cc(C(F)(F)F)c1)S(=O)(=O)Cc1ccc(Cl)cc1 do in these assays?
NOMO-1 viab: 50; YB-1 expr inh: -0.25; PD-1 reverse act: 1; MITF inhib: 72; Hedgehog inh: 107*

What do the screens show for `COc1ccc(S(=O)(=O)NCc2ccccc2)cc1-c1nnc2c3ccccc3c(C)nn12`?
NOMO-1 viab: 116*; MITF inhib: 36

What do the screens show for `Cc1ccc(S(=O)(=O)N(C)C[C@@H]2Oc3c(NC(=O)Nc4ccc5c(c4)OCO5)cccc3C(=O)N([C@H](C)CO)C[C@@H]2C)cc1`?
NOMO-1 viab: 12; YB-1 expr inh: 0.4; MITF inhib: -11; Hedgehog inh: 115*

Results for C[C@@H]1CN([C@@H](C)CO)C(=O)c2cccc(NC(=O)C3CC3)c2O[C@H]1CN(C)Cc1ccc(C(=O)O)cc1 ?
NOMO-1 viab: -1; YB-1 expr inh: -1.6; PD-1 reverse act: -1; MITF inhib: 1; Hedgehog inh: -10

How did C[C@@H]1CN([C@@H](C)CO)C(=O)c2cccc(NC(=O)c3ccc(-c4nccs4)cc3)c2O[C@@H]1CN(C)C(=O)Nc1cccc2ccccc12 do in these assays?
NOMO-1 viab: 57; YB-1 expr inh: -0.16; PD-1 reverse act: -1; MITF inhib: 5; Hedgehog inh: 66*

Results for O=c1cc(-c2ccccc2)nc2scc(-c3ccc(Cl)cc3)n12 ?
NOMO-1 viab: -13; YB-1 expr inh: -0.056; PD-1 reverse act: 0; MITF inhib: -4; Hedgehog inh: -19

Results for COc1cc2c(c(N)c1OC)C(=O)/C(=C/c1cc(C)c(O)c(C)c1)C2 ?
NOMO-1 viab: 97*; YB-1 expr inh: 0.47; PD-1 reverse act: -11; MITF inhib: -1; Hedgehog inh: 84*

What do the screens show for `C=C1C(=O)O[C@@H]2/C=C(\CO)CCC/C(C)=C/[C@H](O)C12` (some centres undefined)?
NOMO-1 viab: 116*; YB-1 expr inh: -0.27; PD-1 reverse act: -5; MITF inhib: 2; Hedgehog inh: -20

Results for C[C@H]1CN([C@@H](C)CO)C(=O)c2cc(NS(=O)(=O)c3ccccc3)ccc2O[C@@H]1CN(C)Cc1ccc(-c2ccccc2)cc1 ?
NOMO-1 viab: 87*; YB-1 expr inh: -0.13; PD-1 reverse act: -2; MITF inhib: 14; Hedgehog inh: -3

What do the screens show for `COc1ccc(NC(=O)Nc2ccc3c(c2)CC(=O)N([C@H](C)CO)C[C@@H](C)[C@@H](CN(C)Cc2ccc(-c4ccccc4)cc2)O3)cc1`?
NOMO-1 viab: 112*; YB-1 expr inh: -0.13; PD-1 reverse act: -2; MITF inhib: 4; Hedgehog inh: 13

Results for COc1ccc(C(OC(=O)c2ccccc2)c2nccc3ccccc23)cc1 (centres undefined) ?
NOMO-1 viab: 105*; YB-1 expr inh: -0.077; PD-1 reverse act: -1; MITF inhib: -14

How did Cc1ccc(S(=O)(=O)NC(C)C(=O)Nc2ccc(Oc3ccccc3)cc2)cc1 (centres undefined) do in these assays?
NOMO-1 viab: 11; PD-1 reverse act: -1; MITF inhib: 37

Results for C[C@@H]1CN([C@H](C)CO)C(=O)c2cccc(NC(=O)C3CCCCC3)c2O[C@@H]1CN(C)CC1CCCCC1 ?
NOMO-1 viab: 3; YB-1 expr inh: -0.61; PD-1 reverse act: 2; MITF inhib: -4; Hedgehog inh: 1

Results for C[C@H]1CN([C@@H](C)CO)C(=O)c2cc(NC(=O)C3CCCCC3)ccc2O[C@H]1CN(C)Cc1ccc(-c2ccccc2)cc1 ?
NOMO-1 viab: 3; YB-1 expr inh: -0.12; PD-1 reverse act: -1; MITF inhib: 8

Results for C/C(=N\O)c1ccc2c(c1)CCO2 ?
NOMO-1 viab: 17; YB-1 expr inh: -0.45; PD-1 reverse act: 1; MITF inhib: -52; Hedgehog inh: -64

What do the screens show for `COc1ccc(S(=O)(=O)Nc2ccc3c(c2)CC(=O)N([C@H](C)CO)C[C@H](C)[C@H](CN(C)Cc2ccc(Oc4ccccc4)cc2)O3)cc1`?
NOMO-1 viab: 106*; YB-1 expr inh: 0.16; MITF inhib: 0; Hedgehog inh: -34

What do the screens show for `CC(C)NC(=O)Nc1ccc2c(c1)CC(=O)N([C@H](C)CO)C[C@H](C)[C@H](CN(C)Cc1ccc(C(=O)Nc3ccccc3N)cc1)O2`?
NOMO-1 viab: 126*; YB-1 expr inh: 0.33; PD-1 reverse act: -1; MITF inhib: 24

Results for C[C@H]1CN([C@@H](C)CO)C(=O)c2cc(NC(=O)c3ccncc3)ccc2O[C@@H]1CN(C)S(=O)(=O)c1ccccc1 ?
NOMO-1 viab: -6; YB-1 expr inh: 0.17; MITF inhib: -1

What do the screens show for `C[C@H]1CN([C@@H](C)CO)C(=O)c2cc(NC(=O)Nc3ccc(F)cc3)ccc2O[C@H]1CN(C)Cc1ccc2c(c1)OCO2`?
NOMO-1 viab: 92*; YB-1 expr inh: -0.037; PD-1 reverse act: -1; MITF inhib: 7; Hedgehog inh: -25

Results for COc1ccc(-c2cc(=O)c3ccccc3o2)cc1 ?
NOMO-1 viab: 23; YB-1 expr inh: -0.19; MITF inhib: 4; Hedgehog inh: -74

Results for C[C@H]1CN([C@@H](C)CO)C(=O)Cc2cc(NC(=O)Nc3ccc(C(F)(F)F)cc3)ccc2O[C@H]1CN(C)Cc1ccc(C(F)(F)F)cc1 ?
NOMO-1 viab: 136*; YB-1 expr inh: 0.24; PD-1 reverse act: -10; MITF inhib: 34; Hedgehog inh: -31

Results for C=C1C(=O)O[C@H]2C1CCC(C)=C1C(=O)C=C(C)[C@@]12O (some centres undefined) ?
NOMO-1 viab: 106*; YB-1 expr inh: 0.18; PD-1 reverse act: -5; MITF inhib: 10; Hedgehog inh: 7

Results for CCCCCCC[C@@H](O)CC(=O)CCc1ccc(O)c(OC)c1 ?
NOMO-1 viab: 41; YB-1 expr inh: -0.25; PD-1 reverse act: 1; MITF inhib: 2; Hedgehog inh: 14

How did C[C@@H]1CN([C@H](C)CO)C(=O)Cc2cc(NS(=O)(=O)c3cccs3)ccc2O[C@@H]1CN(C)Cc1ccc(Oc2ccccc2)cc1 do in these assays?
NOMO-1 viab: 118*; YB-1 expr inh: -0.0057; MITF inhib: 2; Hedgehog inh: 34

Results for Cc1ccc(S(=O)(=O)Nc2ccc3c(c2)C(=O)N([C@H](C)CO)C[C@@H](C)[C@H](CN(C)Cc2ccc(C(F)(F)F)cc2)O3)cc1 ?
NOMO-1 viab: 10; YB-1 expr inh: 0.17; PD-1 reverse act: 1; MITF inhib: 1; Hedgehog inh: -22
